Reference: PubChem BioAssay AID1159580 (chemical genetic matrix, 2015)
Among all 5,500 compounds or so, about 2,000 (36%) were called active. Inconclusive results (about 18%) are left out. This is one part of the list. Values without a mark were called inactive. Rule as the data show it: active = normalized growth mostly below about 0.91 (no sharp cut-off); inconclusive = no clear call, values can overlap the other calls; inactive = mostly above about 0.92.

Experiment: chemical genetic growth profiling, strain panel (AID 1159580);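 also: tested at 20 µM; growth read once vehicle control cultures reached saturation at 30 °C; 1 = growth at the plate median or of vehicle wells; lower values mean less growth of the strain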
Conditions: growth OD
[1] = S. cerevisiae deletion strains, locus YDL101C, strain DUN1, hits give low values
[2] = S. cerevisiae deletion strains, locus YHR030C, strain SLT2, hits give low values

COC(=O)c1ccc(Cl)cc1N(Cc1ccccc1)S(C)(=O)=O
normalized growth (S. cerevisiae deletion strains, locus YAL013W, strain DEP1, hits give low values): 1.01
normalized growth (S. cerevisiae deletion strains, locus YBR229C, strain ROT2, hits give low values): 1.02
normalized growth [1]: 0.998
normalized growth (S. cerevisiae deletion strains, locus YDL134C, strain PPH21, hits give low values): 1
normalized growth (S. cerevisiae deletion strains, locus YDR150W, strain NUM1, hits give low values): 0.934
normalized growth (S. cerevisiae deletion strains, locus YEL061C, strain CIN8, hits give low values): 1
normalized growth (S. cerevisiae deletion strains, locus YGR078C, strain PAC10, hits give low values): 0.992
normalized growth (S. cerevisiae deletion strains, locus YGR229C, strain SMI1, hits give low values): 0.999
normalized growth [2]: 1.11
normalized growth (S. cerevisiae deletion strains, locus YHR087W, strain rtc3, hits give low values): 1
normalized growth (S. cerevisiae deletion strains, locus YJL187C, strain SWE1, hits give low values): 1
normalized growth (S. cerevisiae deletion strains, locus YJR075W, strain HOC1, hits give low values): 0.968
normalized growth (S. cerevisiae deletion strains, locus YLR039C, strain RIC1, hits give low values): 1.03
normalized growth (S. cerevisiae deletion strains, locus YLR058C, strain SHM2 (second series), hits give low values): 1.01
normalized growth (S. cerevisiae deletion strains, locus YLR085C, strain ARP6, hits give low values): 1.05
normalized growth (S. cerevisiae deletion strains, locus YLR262C, strain YPT6, hits give low values): 1
normalized growth (S. cerevisiae deletion strains, locus YML094W, strain GIM5, hits give low values): 1.02
normalized growth (S. cerevisiae deletion strains, locus YMR219W, strain ESC1, hits give low values): 1
normalized growth (S. cerevisiae deletion strains, locus YMR263W, strain SAP30, hits give low values): 0.929
normalized growth (S. cerevisiae deletion strains, locus YNL128W, strain TEP1, hits give low values): 1.02
normalized growth (S. cerevisiae deletion strains, locus YNL153C, strain GIM3, hits give low values): 1
normalized growth (S. cerevisiae deletion strains, locus YNL298W, strain CLA4 (second series), hits give low values): 1.04
normalized growth (S. cerevisiae deletion strains, locus YNL322C, strain KRE1, hits give low values): 0.985
normalized growth (S. cerevisiae deletion strains, locus YNR030W, strain Alg12, hits give low values): 1.02
normalized growth (S. cerevisiae deletion strains, locus YOL006C, strain TOP1, hits give low values): 1.14
normalized growth (S. cerevisiae deletion strains, locus YPL055C, strain LGE1, hits give low values): 0.923
normalized growth (S. cerevisiae deletion strains, locus YPL241C, strain CIN2, hits give low values): 1.03
normalized growth (S. cerevisiae deletion strains, locus YPR135W, strain CTF4, hits give low values): 1.17
normalized growth (S. cerevisiae strains, strain wild type, hits give low values): 1.03

CN(C(=O)N(C)c1ccc(Cl)cc1C(=O)c1ccccc1Cl)c1ccc(Cl)cc1C(=O)c1ccccc1Cl
normalized growth (S. cerevisiae deletion strains, locus YAR019C, strain CDC15, hits give low values): 0.84 (active)
normalized growth (S. cerevisiae deletion strains, locus YBL105C, strain PKC1, hits give low values): 0.85 (active)
normalized growth (S. cerevisiae deletion strains, locus YBR135W, strain CKS1, hits give low values): 0.85 (active)
normalized growth (S. cerevisiae deletion strains, locus YBR136W, strain MEC1, hits give low values): 0.832 (active)
normalized growth (S. cerevisiae deletion strains, locus YBR160W, strain CDC28, hits give low values): 0.853 (active)
normalized growth (S. cerevisiae deletion strains, locus YDL017W, strain CDC7, hits give low values): 0.851 (active)
normalized growth (S. cerevisiae deletion strains, locus YDL028C, strain MPS1, hits give low values): 0.835 (active)
normalized growth [1]: 0.847 (active)
normalized growth (S. cerevisiae deletion strains, locus YDL108W, strain KIN28, hits give low values): 0.831 (active)
normalized growth (S. cerevisiae deletion strains, locus YDL132W, strain cdc53, hits give low values): 0.853 (active)
normalized growth (S. cerevisiae deletion strains, locus YDL214C, strain PRR2, hits give low values): 0.471 (active)
normalized growth (S. cerevisiae deletion strains, locus YDR052C, strain DBF4, hits give low values): 0.855 (active)
normalized growth (S. cerevisiae deletion strains, locus YDR054C, strain cdc34, hits give low values): 0.805 (active)
normalized growth (S. cerevisiae deletion strains, locus YDR226W, strain ADK1, hits give low values): 0.86 (active)
normalized growth (S. cerevisiae deletion strains, locus YDR477W, strain SNF1, hits give low values): 0.467 (active)
normalized growth (S. cerevisiae deletion strains, locus YER123W, strain YCK3, hits give low values): 0.388 (active)
normalized growth (S. cerevisiae deletion strains, locus YER133W, strain GLC7, hits give low values): 0.447 (active)
normalized growth (S. cerevisiae deletion strains, locus YFL009W, strain cdc4, hits give low values): 0.848 (active)
normalized growth (S. cerevisiae deletion strains, locus YFL029C, strain CAK1, hits give low values): 0.828 (active)
normalized growth (S. cerevisiae deletion strains, locus YFR003C, strain YPI1, hits give low values): 0.85 (active)
normalized growth (S. cerevisiae deletion strains, locus YFR019W, strain FAB1, hits give low values): 0.577 (active)
normalized growth (S. cerevisiae deletion strains, locus YFR028C, strain CDC14, hits give low values): 0.841 (active)
normalized growth (S. cerevisiae deletion strains, locus YGR040W, strain KSS1, hits give low values): 0.462 (active)
normalized growth (S. cerevisiae deletion strains, locus YGR052W, strain FMP48, hits give low values): 0.46 (active)
normalized growth (S. cerevisiae deletion strains, locus YGR092W, strain DBF2, hits give low values): 0.242 (active)
normalized growth [2]: 0.49 (active)
normalized growth (S. cerevisiae deletion strains, locus YHR079C, strain IRE1, hits give low values): 0.463 (active)
normalized growth (S. cerevisiae deletion strains, locus YHR082C, strain KSP1, hits give low values): 0.492 (active)
normalized growth (S. cerevisiae deletion strains, locus YHR205W, strain SCH9, hits give low values): 0.716
normalized growth (S. cerevisiae deletion strains, locus YIL147C, strain SLN1, hits give low values): 0.826 (active)
normalized growth (S. cerevisiae deletion strains, locus YJL095W, strain BCK1, hits give low values): 0.417 (active)
normalized growth (S. cerevisiae deletion strains, locus YJL128C, strain PBS2, hits give low values): 0.867
normalized growth (S. cerevisiae deletion strains, locus YJL157C, strain FAR1, hits give low values): 0.51 (active)
normalized growth (S. cerevisiae deletion strains, locus YJR016C, strain ILV3, hits give low values): 0.883 (active)
normalized growth (S. cerevisiae deletion strains, locus YJR066W, strain TOR1 (second series), hits give low values): 0.518 (active)
normalized growth (S. cerevisiae deletion strains, locus YJR066W, strain TOR1, hits give low values): 0.381 (active)
normalized growth (S. cerevisiae deletion strains, locus YKL048C, strain ELM1, hits give low values): 0.605 (active)
normalized growth (S. cerevisiae deletion strains, locus YKL067W, strain YNK1, hits give low values): 0.525 (active)
normalized growth (S. cerevisiae deletion strains, locus YKL101W, strain HSL1, hits give low values): 0.524 (active)
normalized growth (S. cerevisiae deletion strains, locus YKL193C, strain SDS22, hits give low values): 0.832 (active)
normalized growth (S. cerevisiae deletion strains, locus YKL203C, strain TOR2, hits give low values): 0.457 (active)
normalized growth (S. cerevisiae deletion strains, locus YLR113W, strain HOG1, hits give low values): 0.447 (active)
normalized growth (S. cerevisiae deletion strains, locus YLR133W, strain CKI1, hits give low values): 0.582 (active)
normalized growth (S. cerevisiae deletion strains, locus YLR403W, strain SFP1, hits give low values): 0.592 (active)
normalized growth (S. cerevisiae deletion strains, locus YML070W, strain DAK1, hits give low values): 0.446 (active)
normalized growth (S. cerevisiae deletion strains, locus YMR001C, strain CDC5, hits give low values): 0.838 (active)
normalized growth (S. cerevisiae deletion strains, locus YMR205C, strain PFK2 (second series), hits give low values): 0.549 (active)
normalized growth (S. cerevisiae deletion strains, locus YMR277W, strain FCP1, hits give low values): 0.825 (active)
normalized growth (S. cerevisiae deletion strains, locus YNL006W, strain LST8, hits give low values): 0.855 (active)
normalized growth (S. cerevisiae deletion strains, locus YNL020C, strain ARK1, hits give low values): 0.527 (active)
normalized growth (S. cerevisiae deletion strains, locus YNL161W, strain CBK1, hits give low values): 0.852 (active)
normalized growth (S. cerevisiae deletion strains, locus YNL183C, strain NPR1, hits give low values): 0.412 (active)
normalized growth (S. cerevisiae deletion strains, locus YNL207W, strain RIO2, hits give low values): 0.825 (active)
normalized growth (S. cerevisiae deletion strains, locus YNL222W, strain SSU72, hits give low values): 0.846 (active)
normalized growth (S. cerevisiae deletion strains, locus YNL307C, strain MCK1 (second series), hits give low values): 0.412 (active)
normalized growth (S. cerevisiae deletion strains, locus YOL078W, strain AVO1, hits give low values): 0.845 (active)
normalized growth (S. cerevisiae deletion strains, locus YOL136C, strain PFK27, hits give low values): 0.51 (active)
normalized growth (S. cerevisiae deletion strains, locus YOR061W, strain CKA2, hits give low values): 0.477 (active)
normalized growth (S. cerevisiae deletion strains, locus YOR119C, strain RIO1, hits give low values): 0.483 (active)
normalized growth (S. cerevisiae deletion strains, locus YOR231W, strain MKK1, hits give low values): 0.455 (active)
normalized growth (S. cerevisiae deletion strains, locus YOR329C, strain SCD5, hits give low values): 0.846 (active)
normalized growth (S. cerevisiae deletion strains, locus YPL031C, strain PHO85, hits give low values): 0.441 (active)
normalized growth (S. cerevisiae deletion strains, locus YPL153C, strain RAD53, hits give low values): 0.369 (active)
normalized growth (S. cerevisiae deletion strains, locus YPL204W, strain HRR25, hits give low values): 0.487 (active)
normalized growth (S. cerevisiae deletion strains, locus YPL209C, strain IPL1, hits give low values): 0.855 (active)
normalized growth (S. cerevisiae deletion strains, locus YPL256C, strain CLN2, hits give low values): 0.508 (active)
normalized growth (S. cerevisiae deletion strains, locus YPR025C, strain CCL1, hits give low values): 0.856 (active)
normalized growth (S. cerevisiae deletion strains, locus YPR106W, strain ISR1, hits give low values): 0.868 (active)
normalized growth (S. cerevisiae deletion strains, locus YPR111W, strain DBF20, hits give low values): 0.874
normalized growth (S. cerevisiae deletion strains, strain NNK1, hits give low values): 0.855 (active)
normalized growth (S. cerevisiae deletion strains, strain TSCII, hits give low values): 0.818 (active)
